Some test systems named below: RPMI-8226 leukemia; OVCAR-8 ovarian; OVCAR-5 ovarian; OVCAR-4 ovarian; SK-OV-3 ovarian; IGROV1 ovarian; OVCAR-3 ovarian; HS 578T breast; NCI/ADR-RES ovarian; T-47D breast; BT-549 breast; MDA-MB-435 melanoma; SW-620 colon; MCF7 breast; HCT-116 colon; HCC-2998 colon; KM12 colon.
Common to all, as to assay: NCI-60 one-dose screen, 48 h (100 = growth as untreated, 0 = no growth, -100 = all killed)
Common to all, as to conditions: 10 µM unless noted

The structures appear in SMILES notation. Compounds without any hit were thinned out: in the full panel of roughly 83,000, 20% have a hit.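 Assay: single dose, 48 h. Readout: percent growth (0 = no net growth; negative = cell death). Active: <10.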 A number with no mark means an inactive call. Activity calls are given as the source filed them.

For the compound `Cc1cc(C(C)(C)c2cc(C)c(O)c(CN(C)C)c2)cc(CN(C)C)c1O`, the growth in the experiment on RPMI-8226 leukemia is 84.1%; in the experiment on OVCAR-8 ovarian it was 89.4%; with OVCAR-5 ovarian, 102%; in the experiment with OVCAR-4 ovarian it was 99.1%; in the experiment on SK-OV-3 ovarian, 104%; in the experiment on IGROV1 ovarian, 78.9%. Also, the growth is 85.7% with OVCAR-3 ovarian; 76.1% with HS 578T breast; 95.7% with NCI/ADR-RES ovarian; 107% in the experiment on T-47D breast; 84.5% in the experiment with BT-549 breast; 78.1% in the experiment with MDA-MB-435 melanoma. The growth is 92.7% in the experiment on SW-620 colon; 96.4% with MCF7 breast; 55.1% in the experiment with HCT-116 colon; 82.1% in the experiment on HCC-2998 colon; 101% in the experiment on KM12 colon.

Take `COc1cc(/C=C/C(=O)Nc2cccnc2Nc2cc(OC)c(OC)c(OC)c2)cc(OC)c1OC`: the growth in the experiment on RPMI-8226 leukemia is 66.9%; in the experiment on OVCAR-8 ovarian, 84.1%; with OVCAR-5 ovarian, 99.3%; in the experiment on OVCAR-4 ovarian, 92.7%; with SK-OV-3 ovarian, 112%; in the experiment with IGROV1 ovarian, 112%. Moreover, the growth in the experiment with OVCAR-3 ovarian was 114%; with HS 578T breast, 96.6%; in the experiment on NCI/ADR-RES ovarian, 83.5%; in the experiment with T-47D breast, 100%; in the experiment on BT-549 breast it was 96.7%; in the experiment with MDA-MB-435 melanoma it was 96.6%. In addition, the growth in the experiment with SW-620 colon is 99.1%; in the experiment on MCF7 breast, 87.9%; in the experiment with HCT-116 colon, 88.6%; with HCC-2998 colon, 97%; in the experiment with KM12 colon it was 103%.

As for `O=C(Nc1nc2ccccc2s1)c1cc(-c2ccc(F)cc2)n2nc(-c3ccccc3)cc2n1`, the growth was 50.9% in the experiment on RPMI-8226 leukemia; 56.1% in the experiment with OVCAR-8 ovarian; 64.7% in the experiment with OVCAR-5 ovarian; -24.7% (active) in the experiment with OVCAR-4 ovarian; 35% with SK-OV-3 ovarian; 78% in the experiment with IGROV1 ovarian. Besides, the growth in the experiment with OVCAR-3 ovarian is 20.3%; with HS 578T breast it was 59.7%; with NCI/ADR-RES ovarian it was 61.8%; with T-47D breast it was 45.4%; in the experiment on BT-549 breast it was 79%; with MDA-MB-435 melanoma it was 86.5%. In addition, the growth with SW-620 colon was 67.8%; in the experiment on MCF7 breast, 69.3%; in the experiment on HCT-116 colon, 45.8%; in the experiment with HCC-2998 colon, 97.5%; in the experiment on KM12 colon, 68.7%.

Take `COc1ccc(-c2nnc(COc3ccc(NC(=O)Nc4cc(C(F)(F)F)cc(C(F)(F)F)c4)cc3F)o2)cc1`: the growth was -25.8% (active) in the experiment on RPMI-8226 leukemia; 11.4% with OVCAR-8 ovarian; 29% with OVCAR-5 ovarian; 19.2% in the experiment with OVCAR-4 ovarian; 18.4% with SK-OV-3 ovarian; 44.4% with IGROV1 ovarian. Further, the growth was 2.67% (active) in the experiment with OVCAR-3 ovarian; 16.8% with HS 578T breast; 10.6% in the experiment on NCI/ADR-RES ovarian; 20.4% with T-47D breast; 15.5% with BT-549 breast; 7.29% (active) in the experiment on MDA-MB-435 melanoma. For the same compound, the growth with SW-620 colon was 13.6%; in the experiment on MCF7 breast, 1.51% (active); in the experiment on HCT-116 colon, 2.49% (active); with HCC-2998 colon, 11.5%; in the experiment on KM12 colon, 0.401% (active).

For `COc1ccc(-c2nc3sccn3c2-c2ccnc(S(C)(=O)=O)n2)cc1`, the growth was 86.5% with RPMI-8226 leukemia; 111% in the experiment on OVCAR-8 ovarian; 96.7% in the experiment with OVCAR-5 ovarian; 80.4% in the experiment on OVCAR-4 ovarian; 105% with SK-OV-3 ovarian; 37.9% in the experiment on IGROV1 ovarian. Also, the growth in the experiment on OVCAR-3 ovarian is 84.3%; with HS 578T breast, 94.3%; in the experiment on NCI/ADR-RES ovarian, 104%; in the experiment with T-47D breast, 36.4%; in the experiment on BT-549 breast, 122%; with MDA-MB-435 melanoma, 82.7%. The growth is 91.1% in the experiment on SW-620 colon; 46.2% with MCF7 breast; 79.6% in the experiment with HCT-116 colon; -55% (active) in the experiment on HCC-2998 colon; 75% with KM12 colon.

Regarding `C=C1c2c(C)nn(-c3ccc(C#CCOC4OC(CO)C(O)C(O)C4O)cc3)c2N(C)C23C[C@H]1C1(C)c4c(C)nn(-c5ccc(C#CCOC6OC(CO)C(O)C(O)C6O)cc5)c4N(C)C(C)(C[C@H]12)C3` (stereo partly drawn), the growth in the experiment on RPMI-8226 leukemia is -36.4% (active); in the experiment on OVCAR-8 ovarian, 12%; in the experiment on OVCAR-5 ovarian it was 51%; with OVCAR-4 ovarian, 14.7%; in the experiment with SK-OV-3 ovarian, 15.3%; in the experiment with IGROV1 ovarian it was 24.7%. Moreover, the growth in the experiment on OVCAR-3 ovarian was 3.73% (active); in the experiment with HS 578T breast, 1.04% (active); with NCI/ADR-RES ovarian it was 77.2%; with T-47D breast, 7.11% (active); in the experiment with BT-549 breast, 3.47% (active); in the experiment on MDA-MB-435 melanoma, 0.0883% (active). Besides, the growth with SW-620 colon is 11.6%; in the experiment with MCF7 breast, -0.735% (active); in the experiment with HCT-116 colon, 0.942% (active); with HCC-2998 colon, -3.04% (active); in the experiment with KM12 colon it was -23.3% (active).

`Oc1[nH]c2ccc(Cl)cc2c1/C=c1/ccc2c(c1)N=C(c1ccc(C(F)(F)F)cc1)N=2`: the growth was 69% in the experiment on RPMI-8226 leukemia; 67.6% in the experiment on OVCAR-8 ovarian; 76.2% in the experiment with OVCAR-5 ovarian; 59.5% with OVCAR-4 ovarian; 84.4% in the experiment with SK-OV-3 ovarian; 76.8% in the experiment on IGROV1 ovarian. The growth in the experiment with OVCAR-3 ovarian is 32.3%; in the experiment on HS 578T breast it was 74%; with NCI/ADR-RES ovarian, 62.7%; in the experiment on T-47D breast it was 60.5%; with BT-549 breast, 88.4%; with MDA-MB-435 melanoma, 42.7%. The growth with SW-620 colon was 84.3%; in the experiment on MCF7 breast it was 27.6%; in the experiment on HCT-116 colon, 50.1%; in the experiment with HCC-2998 colon, 61.5%; in the experiment on KM12 colon, 45.4%.

Regarding `c1cnc2n[nH]c(Nc3ncnc4c3sc3ncccc34)c2c1`, the growth in the experiment on RPMI-8226 leukemia is 88.1%; with OVCAR-8 ovarian, 96.8%; in the experiment on OVCAR-5 ovarian, 93.2%; in the experiment with OVCAR-4 ovarian, 102%; in the experiment on SK-OV-3 ovarian it was 102%; with IGROV1 ovarian, 109%. In addition, the growth was 111% in the experiment on OVCAR-3 ovarian; 117% in the experiment on HS 578T breast; 104% in the experiment with NCI/ADR-RES ovarian; 93.5% in the experiment on T-47D breast; 106% with BT-549 breast; 101% with MDA-MB-435 melanoma. Besides, the growth was 101% in the experiment with SW-620 colon; 91.3% in the experiment on MCF7 breast; 96.2% in the experiment with HCT-116 colon; 108% with HCC-2998 colon; 103% in the experiment with KM12 colon.

Turning to `COc1ccc(/C=C/C(=O)Nc2cccnc2Nc2ccc(F)cc2)cc1`, the growth with RPMI-8226 leukemia is 88.6%; in the experiment with OVCAR-8 ovarian it was 92.7%; in the experiment on OVCAR-5 ovarian it was 104%; in the experiment on OVCAR-4 ovarian, 91.1%; in the experiment with SK-OV-3 ovarian, 101%; in the experiment with IGROV1 ovarian it was 117%. The growth is 112% with OVCAR-3 ovarian; 103% with HS 578T breast; 93.1% in the experiment with NCI/ADR-RES ovarian; 87.7% in the experiment on T-47D breast; 89.3% with BT-549 breast; 94.4% with MDA-MB-435 melanoma. Besides, the growth in the experiment with SW-620 colon was 106%; with MCF7 breast, 88.3%; in the experiment on HCT-116 colon, 91.3%; in the experiment on HCC-2998 colon, 106%; in the experiment with KM12 colon, 107%.

Values taken from PubChem BioAssay (NCI).
